Source: PubChem (several laboratories)
ALR inh: blocks human ALR sulfhydryl oxidase activity. purified ALR, DTT oxidation, H2O2 HRP-luminol luminescence. inhibition, % (no concentration beside the values). P55789. actives 3.8% (n = 290,000). AID 485317;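 active = mean replicate inhibition above about 79%, with every replicate also reaching it, limit read from the data; inconclusive = only one of the two criteria met; inactive = mean below limit and not every replicate reaching it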
Target sequence (P55789 whole entry, looked up): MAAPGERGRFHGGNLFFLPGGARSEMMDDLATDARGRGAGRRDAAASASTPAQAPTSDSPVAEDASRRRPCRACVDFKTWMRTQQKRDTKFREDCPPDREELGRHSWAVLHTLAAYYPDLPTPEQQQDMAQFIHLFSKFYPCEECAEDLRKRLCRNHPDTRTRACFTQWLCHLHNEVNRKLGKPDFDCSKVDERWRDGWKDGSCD
PP5 primary: PP5 (human) phosphatase inhibition | P53041 | inhibition, % at 6.7 µM | purified PP5c, OMFP substrate fluorescence | actives 0.18% (n = 320,000) | AID 1987;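 active = inhibition above the campaign's mean inhibition across all tested compounds plus 3 SD, cut at about 9.5% in these data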;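 note: 0% = DMSO only and 100% = 100 µM cantharidin control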
PP1 counter: PP1-alpha (human) inhibition in PP5 counter-screen | P62136 | purified PP1alpha, OMFP fluorescence | inhibition, % at 6.7 µM | actives 0.9% (n = 320,000) | AID 2235;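 active = inhibition above the mean inhibition of all tested compounds plus 3 SD, computed separately for each screening campaign, cut at about 15% in these data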
Target sequence (P62136 whole entry, looked up): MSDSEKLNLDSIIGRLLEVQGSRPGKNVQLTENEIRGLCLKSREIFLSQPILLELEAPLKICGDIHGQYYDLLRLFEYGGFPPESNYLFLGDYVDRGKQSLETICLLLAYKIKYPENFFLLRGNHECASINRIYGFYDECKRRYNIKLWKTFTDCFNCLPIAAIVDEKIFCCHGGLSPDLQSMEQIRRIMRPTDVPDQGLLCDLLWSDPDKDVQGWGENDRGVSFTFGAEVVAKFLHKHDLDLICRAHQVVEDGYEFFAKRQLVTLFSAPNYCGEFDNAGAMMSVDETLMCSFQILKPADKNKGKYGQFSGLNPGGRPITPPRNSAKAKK
CSC inhib: blocks cancer stem cells. cancer stem cell-like cells viability, luminescence. inhibition, % at 7.5 µM. actives 1.1% (n = 300,000). AID 2717; in the data active = inhibition above about 75%; inconclusive = no clear call, values can overlap the other calls; tested in HMLE shEcad cells
Calb FLC: C. albicans growth modulation with fluconazole; C. albicans CaCi-2 (fluconazole-resistant clinical isolate) + fluconazole, Alamar Blue growth, 48 h; growth inhibition, % (no concentration beside the values); actives 0.57% (n = 300,000); AID 1979;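 active = growth inhibition above about 58% in most replicates, limit read from the data, passing the limit was not always enough; inconclusive = exactly half the replicates above a set limit; inactive = most replicates below a set limit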;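 note: all wells also contain fluconazole at 8 µg/ml as a sub-toxic cotreatment; 0% = median of DMSO wells and 100% = median of geldanamycin control wells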
* = called active by the depositor; ? = inconclusive; . = no result given. A selection: hits, their analogues and other compounds. The true share with any hit is near 5.4%.

SMILES	ALR inh	PP5 primary	PP1 counter	CSC inhib	Calb FLC
CCOC(=O)c1c(NC(=O)C2C3C=CC(C3)C2C(=O)O)sc2c1CCC(C)C2 (stereo not drawn)	95*	0	3	-7	10
O=C(OCC#CCSc1nnc(-c2cccc3ccccc23)o1)c1cccs1	.	-1	6	-5	-1
CCOC(=O)c1nn(-c2ccc(C)c(C)c2)cc1O	97*	6	0	10	7
O=C(NN=Cc1ccc(F)cc1)c1cccc(S(=O)(=O)N2CCCC2)c1	-15	.	.	9	.
N#CCC(=O)Nc1ccc(C(=O)OCC(=O)NC(=O)NCc2ccco2)cc1	98*	.	.	-4	.
CC1(C)c2cc(Cl)ccc2-n2c1cc(O)c(-c1ccccc1)c2=O	?	-1	-2	-3	15
O=C(CSc1nc2ccccc2s1)Nn1cnnc1	99*	-1	1	-2	2
O=Cc1c(NCc2ccco2)nc2ccccn2c1=O	10	2	-3	-5	9
O=C(NC1=NCCS1)c1cc2ccccc2o1	-6	-2	-1	16	-2
O=C1/C(=C/c2ccc(O)cc2)SC(=S)N1CC1CCCO1 (stereo not drawn)	99*	0	-3	28	20
O=C(CSc1ccccn1)NC1CCCC1	10	1	-2	8	-20
COC(=O)c1ccc(CSc2nnc(CNC(=O)c3ccc(OC)cc3)o2)o1	-1	1	-1	-11	29
COC(=O)C1=C(C)N=C2SCCC(=O)N2C1c1ccc(C(=O)OC)cc1 (stereo not drawn)	-5	-1	-1	.	14
O=C(NCCCO)c1cc2c([nH]c3ccccc32)c(-c2ccccc2)n1	-10	.	.	2	4
CCC(=O)NC(=S)Nc1ccccc1C(F)(F)F	68	2	-2	-2	2
COc1cc(CCCN[C@H](CN)Cc2ccccc2)cc(OC)c1OC	1	1	-2	-2	.
CC(C)N1C(=O)C2C(c3ccccc3O)NC(C)(C(=O)O)C2C1=O (stereo not drawn)	89*	0	-3	-6	11
COc1ccc(OCC(=O)Nc2ccc3c(c2)nc(CN2CCCC2)n3C)cc1	.	1	-1	14	6
CC(=O)Nc1ccc(N2CCCCC2)cc1	99*	2	0	-8	-5
CCOc1cc(/C=C(\C#N)C(=O)Nc2cccc(C(=O)O)c2)cc(Br)c1OC(=O)c1ccc(OC)cc1	12	-4	17*	17	8
CCN(c1ccc(NC(=O)CCNC(=O)c2ccco2)cc1)C(C)C	99*	0	-2	-8	-23
CN=c1scc(C)n1/N=C/c1ccc(O)c(O)c1O	100*	3	2	2	11
Nc1nc(N2CCN(C(c3ccccc3)c3ccccc3)CC2)n[nH]1	16	-3	0	-1	4
CCOC(=O)C1(N(CC)CC)Sc2cc(C)ccc2NC1=O (stereo not drawn)	2	5	5	37	21
Cn1nnc2c(C(N)=O)ncn2c1=O	.	2	-2	.	.
SMILES	ALR inh	PP5 primary	PP1 counter	CSC inhib	Calb FLC
Cn1cnc([N+](=O)[O-])c1Sc1nc2ccccc2[nH]1	99*	1	-2	-12	-6
O=c1[nH]ccc2c(O)cccc12	98*	-2	-2	-11	4
Nc1cc(C(=O)OCC(=O)NCCCc2ccccc2)ccc1Cl	5	3	-2	-6	-11
Cc1ccccc1NC(=S)N(C)Cc1cccs1	7	1	-2	-4	-10
O=C(CSCc1ccc(Cl)cc1)Nc1cccc(C(=O)Nc2ccccc2C(=O)O)c1	98*	3	10	18	-5
COc1cccc(N=NC2C(=O)N(C(N)=S)N=C2C)c1 (stereo not drawn)	-59	3	0	11	1
Nc1cc(C(=O)O)ccc1Nc1ccc(F)c(F)c1	97*	-1	-3	.	.
CC(C)[C@@H]1CC[C@@H](C)c2c(-c3ccccc3)n[nH]c21	2	6	3	101*	28
Cc1cc(C(C)(C)C)ccc1OCCCCN1CCCC1	-4	3	-1	?	0
COc1ccc(CC(=O)Nc2ccccc2N2CCCC2)cc1OC	98*	0	-3	.	2
COc1ccc(Nc2nc(C(=O)NCCCN3CCOCC3)cs2)cc1	83*	0	-1	-7	?
O=C1CCCCN1CCCC(=O)N1CCCC(Nc2ccccc2)C1 (stereo not drawn)	99*	2	-1	-6	-2
Cc1ccc(C(CCN(Cc2ccccc2)C(=O)c2ccco2)c2ccco2)cc1 (stereo not drawn)	1	4	-1	3	2
O=C(Cn1ncc(Cl)c(Cl)c1=O)NC1CCCCC1	.	2	-1	.	.
C#CCOCCOCCOCCNc1nc(N2CCN(C(=O)CCCCCCCCCCNC(=O)Cn3cc(C[C@@H](C)O)nn3)CC2)nc(N2CCN(C(=O)CCCCCCCCCCNC(=O)[C@@H]([C@H](C)O)n3cc(C)nn3)CC2)n1	-3	2	3	158*	.
COc1cc2c(cc1OC)CN(C(=O)CNS(=O)(=O)c1ccc(C)c(C)c1)CC2	-56	3	-2	-4	-11
CCCCn1nnnc1SCC(=O)Nc1ccc(N(C)C)cc1	99*	-1	-6	18	-25
NS(=O)(=O)c1ccc(NC(=O)/C=C/c2ccco2)cc1	96*	0	0	-12	11
Cc1ccc(C)c(N2CCN(CC(=O)Nc3ccc([N+](=O)[O-])cc3C(=O)Nc3ccccc3F)CC2)c1	1	1	9	21	8
O=C(Nc1ccccc1N1CCN(c2ccccc2)CC1)C1CCCCC1	-4	0	-2	21	6
COCCn1c(=O)[nH]c2cc(C(=O)N3CCN(c4ccc(OC)cc4)CC3)ccc2c1=O	96*	2	3	6	-4
O=C(O)C1CCCCC1C(=O)Nc1ccccc1Nc1ccccc1 (stereo not drawn)	99*	1	-2	-4	-2
Cc1ccc2nc(Cl)c3cc(C(=O)N(CCN(C)C)Cc4ccco4)sc3c2c1	-4	1	-1	93*	11
Cc1cc(C(C#N)c2ccccc2)n2ncnc2n1 (stereo not drawn)	62	-1	-1	-10	.
O=C(COC(=O)c1c2c(nc3ccccc13)/C(=C\c1cccs1)CCC2)Nc1ccccc1	-8	0	-2	101*	-6
SMILES	ALR inh	PP5 primary	PP1 counter	CSC inhib	Calb FLC
NC(=S)NNC(=O)Nc1ccc(Cl)c(Cl)c1	94*	2	0	9	27
Cc1ccc(-c2csc(NC(=O)CSc3nc(C)cs3)n2)cc1	?	0	3	8	-20
COc1cccc(N2CCC(N3CCN(C)C(CCO)C3)CC2)c1 (stereo not drawn)	94*	4	-4	48	-7
COc1ccc(Cc2nc3ccccc3n2CC(=O)N/N=C/c2ccc(O)cc2)cc1OC	100*	-3	-3	-12	4
CN(C)CCSc1nc(O)c(-c2ccccc2)c(=O)n1-c1ccccc1	-6	0	-2	4	12
CSc1nsc(/C=C/Nc2ccc(O)cc2C)c1C#N	-5	4	2	27	42
